Test results from the OligoGym collection.

These sequences were tested against GTF2H5 (assay: pooled miR-30 sensor sort-seq; sequence = guide strand). Conditions: shRNA.
Also: reference of the scale not given here.

Question: For TACAGCAGAAACTGCTTCATGG, which sensor-assay potency score (higher = more potent) is on record?
Answer: The sensor-assay potency score (higher = more potent) was -0.967.

Question: TGAATGATGAACTTCTTCCCCA was tested. Which sensor-assay potency score (higher = more potent) did it give?
Answer: Its sensor-assay potency score (higher = more potent) is -0.103.

Question: TATTACAAAGACGTGAGTGTCA was tested. Which sensor-assay potency score (higher = more potent) did it give?
Answer: Its sensor-assay potency score (higher = more potent) is 0.236.

Question: How did the sensor-assay potency score (higher = more potent) turn out when TCTTGAATGATGAACTTCTTCC was run?
Answer: Its sensor-assay potency score (higher = more potent) is -0.75.

Question: How did the sensor-assay potency score (higher = more potent) turn out when TTCTGCTATTACAAAGACGTGA was run?
Answer: Its sensor-assay potency score (higher = more potent) is -0.0161.

The sequences below were run against GUCY2F in the same assay as above. Conditions: shRNA.

Question: With TAATCTGGAAGCTTACACTGGC as the sequence, how does the sensor-assay potency score (higher = more potent) read?
Answer: The sensor-assay potency score (higher = more potent) was 0.71.

Question: For TTCCATTTCCATTTGAATCTGT, which sensor-assay potency score (higher = more potent) is on record?
Answer: Its sensor-assay potency score (higher = more potent) is 0.512.

Question: For TTATAAAGTAAGCAAATCCATT, which sensor-assay potency score (higher = more potent) is on record?
Answer: Its sensor-assay potency score (higher = more potent) is -1.1.

Question: How did the sensor-assay potency score (higher = more potent) turn out when TTTCACATCTTGATTTGTCAGT was run?
Answer: Its sensor-assay potency score (higher = more potent) is -0.489.

Question: For TTGAATTGTAGATGGTTCCAAA, which sensor-assay potency score (higher = more potent) is on record?
Answer: Its sensor-assay potency score (higher = more potent) is -0.33.

Question: With TTGGTCGTTGTTCTGCAGCCTC as the sequence, how does the sensor-assay potency score (higher = more potent) read?
Answer: The sensor-assay potency score (higher = more potent) was -0.834.

Question: With TGAAGAATTGTAACAGTGCTGA as the sequence, how does the sensor-assay potency score (higher = more potent) read?
Answer: Its sensor-assay potency score (higher = more potent) is -0.218.

Question: TAGATGGTTCCAAACAACGGTG was tested. Which sensor-assay potency score (higher = more potent) did it give?
Answer: Its sensor-assay potency score (higher = more potent) is -1.15.

Question: With TTGAAGAATTGTAACAGTGCTG as the sequence, how does the sensor-assay potency score (higher = more potent) read?
Answer: The sensor-assay potency score (higher = more potent) was 0.627.

Question: Which sensor-assay potency score (higher = more potent) does the source give for TAATATTGGTCTTCTTCCCTTT here?
Answer: Its sensor-assay potency score (higher = more potent) is -0.067.

Question: Which sensor-assay potency score (higher = more potent) does the source give for TAATGGTCAACACTGCATCATA here?
Answer: The sensor-assay potency score (higher = more potent) was -1.31.

Question: How did the sensor-assay potency score (higher = more potent) turn out when TAAATTGAATTGTAGATGGTTC was run?
Answer: The sensor-assay potency score (higher = more potent) was -0.461.

The sequences below were run against GYG1 in the same assay as above. Conditions: shRNA.

Question: With TTTAAGAACTGATACAGCCATC as the sequence, how does the sensor-assay potency score (higher = more potent) read?
Answer: The sensor-assay potency score (higher = more potent) was -1.1.

Question: How did the sensor-assay potency score (higher = more potent) turn out when TTACATATGAGCAGGTGTCTTT was run?
Answer: Its sensor-assay potency score (higher = more potent) is -0.417.

Question: With TTGAAGCAGAGGTAAAACGTTG as the sequence, how does the sensor-assay potency score (higher = more potent) read?
Answer: Its sensor-assay potency score (higher = more potent) is -0.811.

Question: How did the sensor-assay potency score (higher = more potent) turn out when TAACAGACTTTTCTCAACCCAG was run?
Answer: The sensor-assay potency score (higher = more potent) was -0.49.

Question: How did the sensor-assay potency score (higher = more potent) turn out when TCTAGCAACTGTAACAGACTTT was run?
Answer: The sensor-assay potency score (higher = more potent) was -0.0429.

Question: Which sensor-assay potency score (higher = more potent) does the source give for TACTGTGTAAGCGACCAGCAGT here?
Answer: Its sensor-assay potency score (higher = more potent) is -0.399.

Question: With TTACTGTACACAGAAAACTGGT as the sequence, how does the sensor-assay potency score (higher = more potent) read?
Answer: The sensor-assay potency score (higher = more potent) was -0.292.

Question: Which sensor-assay potency score (higher = more potent) does the source give for TACAGAACTGAACAAAAGCATT here?
Answer: Its sensor-assay potency score (higher = more potent) is -1.48.

Question: With TTAATATCTTGAGTTTCCCTTA as the sequence, how does the sensor-assay potency score (higher = more potent) read?
Answer: Its sensor-assay potency score (higher = more potent) is -0.312.

Question: With TAACCATCAGAGAACACACTGC as the sequence, how does the sensor-assay potency score (higher = more potent) read?
Answer: Its sensor-assay potency score (higher = more potent) is 0.344.

Question: With TTGCTCAGAAGCAAGATGCAAC as the sequence, how does the sensor-assay potency score (higher = more potent) read?
Answer: Its sensor-assay potency score (higher = more potent) is -0.936.

Question: Which sensor-assay potency score (higher = more potent) does the source give for TTTAATGAAAACCTCTAGCAAC here?
Answer: Its sensor-assay potency score (higher = more potent) is -1.05.

These sequences were tested against H2AFZ in the same assay as above. Conditions: shRNA.

Question: With TTTGAAGCCACAGTAACACTTA as the sequence, how does the sensor-assay potency score (higher = more potent) read?
Answer: Its sensor-assay potency score (higher = more potent) is 0.62.

Question: ATAATGTCTGTACAAAACCAAA was tested. Which sensor-assay potency score (higher = more potent) did it give?
Answer: The sensor-assay potency score (higher = more potent) was -1.91.

Question: For TTTGTCTTGGCCTTTCCGGAGT, which sensor-assay potency score (higher = more potent) is on record?
Answer: Its sensor-assay potency score (higher = more potent) is -0.897.

Question: With TTAGGTGTCGATGAATACGGCC as the sequence, how does the sensor-assay potency score (higher = more potent) read?
Answer: The sensor-assay potency score (higher = more potent) was -0.494.

Question: With TAAACTTCCAACTTGCTCAAAT as the sequence, how does the sensor-assay potency score (higher = more potent) read?
Answer: Its sensor-assay potency score (higher = more potent) is -0.831.

Question: TTTAGGTGTCGATGAATACGGC was tested. Which sensor-assay potency score (higher = more potent) did it give?
Answer: Its sensor-assay potency score (higher = more potent) is -0.619.

Question: Which sensor-assay potency score (higher = more potent) does the source give for TTTACCTTTAAGTCTTTTGATG here?
Answer: The sensor-assay potency score (higher = more potent) was -0.972.

Question: How did the sensor-assay potency score (higher = more potent) turn out when TTGAACTTATCCACCAGAGTGG was run?
Answer: Its sensor-assay potency score (higher = more potent) is -0.27.

Question: TAGCAAGTTGCAAGTGACGAGG was tested. Which sensor-assay potency score (higher = more potent) did it give?
Answer: Its sensor-assay potency score (higher = more potent) is -0.877.

Question: Which sensor-assay potency score (higher = more potent) does the source give for TAGATTTTAGGTGTCGATGAAT here?
Answer: The sensor-assay potency score (higher = more potent) was -1.16.

Question: With TTAAACTTCCAACTTGCTCAAA as the sequence, how does the sensor-assay potency score (higher = more potent) read?
Answer: The sensor-assay potency score (higher = more potent) was -1.
